Source: PubChem BioAssay
The list is not random: actives were taken first. Their share in the collection is about 0.5%.
B2AR arrestin = beta2AR (human) beta-arrestin recruitment activity. P07550. beta-arrestin recruitment to beta2AR, cell-based reporter. Potency, µM (highest dose often 46.1 µM), for inactives: at the top dose activation, usual class: activators. 0.02% of 330,000 active;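 note: potency is the fitted concentration of half-maximal effect; 0% = DMSO controls and full agonism = EC100 isoproterenol or metaproterenol; nearly all actives have a fitted effect of over 65% in size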
Target sequence (P07550 whole entry, looked up): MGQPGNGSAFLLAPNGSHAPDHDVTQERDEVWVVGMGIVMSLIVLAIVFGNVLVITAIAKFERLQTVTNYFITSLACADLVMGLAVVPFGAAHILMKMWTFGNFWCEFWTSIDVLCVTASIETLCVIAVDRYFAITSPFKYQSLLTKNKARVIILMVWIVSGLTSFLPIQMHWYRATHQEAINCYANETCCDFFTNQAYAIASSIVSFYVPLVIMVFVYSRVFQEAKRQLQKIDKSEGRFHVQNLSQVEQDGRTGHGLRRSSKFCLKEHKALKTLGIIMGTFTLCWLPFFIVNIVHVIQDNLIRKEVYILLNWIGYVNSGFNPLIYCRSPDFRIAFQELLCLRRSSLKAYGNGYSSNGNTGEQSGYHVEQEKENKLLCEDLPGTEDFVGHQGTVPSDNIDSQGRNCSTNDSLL
TCR activator = activates T cell receptor signaling | primary human leukocytes, anti-CD3, IL-2 HTRF, 48 h | Potency, µM (top dose mostly 9.22 µM), for inactives: at the top dose activation of IL-2 secretion, most hits filed as activators | 330,000 tested, under 10 active | AID 504894; note: % of control where 0% means no effect
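1) Mix primary human leukocytes, a-CD3 beads and compound. 2) Incubate 48 hr. 3) Add HTRF IL-2 reagents (a-IL-2-K, a-IL-2-d2).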
CCT chaperon mod = changes cytosolic chaperonin activity; 0.3% of 360,000 active; AID 651819; activity change, % (concentration not given with the values), hits read low; purified chaperonin ATPase assay, HTRF ADP detection, 30 min; in the data active = activity change below about -30%; note: % is set by controls: 0 for no effect and ±100 for the full control effect
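First, chaperonin was dispensed at 40 nM or 20 nM final depending on batch activity. Next, compounds were pinned at 76 uM and ATP added at 10 uM. After 30 min at 37 °C, ADP detection reagents ran 30 min at ambient temperature.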
TSHR antagonist = antagonists of human thyroid stimulating hormone receptor. P16473. TSHR-expressing cells, TSH-stimulated cAMP HTRF, 2 h; active compounds read low. activity change, negative = inhibition, % at 11.5 µM. 0.2% of 330,000 active;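 active = activity change below a set negative limit, meaning inhibition stronger than a set level, cut at about -70% in these data; inconclusive = activity change between two set negative limits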; note: % is set by controls: 0 for no effect and ±100 for the full control effect
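Freshly harvested TSHR cells receive pin-tooled compound, then EC80 TSH at 4nM final. After 2 hours at 37 deg C, antibody in lysis buffer and cAMP-d2 are added; 30 minutes at ambient temperature precede the HTRF read.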
MmCpn inh = M. maripaludis TRiC chaperonin inhibition | purified Mm-Cpn ATPase, ADP Transcreener TR-FRET | Potency, µM (highest dose often 76.9 µM), inactives show at the top dose activity, negative = inhibition, actives largely listed as inhibitors | 0.031% of 330,000 active | AID 504842; note: potency is the fitted concentration of half-maximal effect; % is set by controls: 0 for no effect and ±100 for the full control effect; nearly all actives have a fitted effect of over 80% in size
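ATP (10 uM final) was added to archaeal chaperonin (25 nM final) after 10 min exposure to test compound at 37°C; after 30 min further incubation, ADP was detected by competitive TR-FRET.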
Numbers without * were called inactive; ? = inconclusive; . = no result given; ! = not confirmed by another sample; [ ] = another dose, or the depositor's remark. Unless noted, calls come from the whole dose curve; as a rule, active = well fitted curve in the direction sought with a large enough effect; inconclusive = small, poorly fitted or top-dose-only effect, or another doubt; inactive = no such curve, though single readings can be large; an effect the other way counts as inactive or inconclusive.

SMILES	B2AR arrestin	TCR activator	CCT chaperon mod	TSHR antagonist	MmCpn inh
Cn1c(Cc2ccccc2)nnc1SCC(=O)NC1CC1	-0.2%	6.0%	-0.8	9.7	-2.1%
CCN1C(=O)/C(=C\c2cccs2)C(C(=O)OC)=C1C	-0.2%	1.4%	-1.1	-3.7	-2.2%
CCOC(=O)N1CCN(C(=O)CCc2ccccc2)CC1	0.1%	.	-1.5	-127.8*	3.2%
CC(OC(=O)CNC(=O)c1ccc(Cl)c([N+](=O)[O-])c1)C(=O)NC1CCCCC1C (configuration not stated)	-0.5%	-0.8%	-2.2	-12.4	0.4%
O=C1C(Cl)=C(NC(=O)c2ccccc2)C(=O)C(Cl)=C1NC(=O)c1ccccc1	0.1%	1.7%	1.0	-85.1*	?
O=C(CCNC(=O)C1CCN(S(=O)(=O)c2ccccc2)CC1)NCc1cccc(Cl)c1	0.5%	-3.9%	-82.9*	1.9	-5.2%
Cc1ccc(S(=O)(=O)NCC(c2cccnc2)N2CCc3ccccc32)cc1 (configuration not stated)	-0.2%	4.0%	-49.3*	5.8	-0.1%
Nc1ccc2c(c1)C(=O)c1cc(Cl)c(Cl)cc1-2	.	9.4%	-1.6	.	.
CCNc1nc(C23CC4CC(CC(C4)C2)C3)cs1	-0.7%	5.0%	0.5	-73.2*	-1.1%
COC(=O)c1cccc(NC(=O)Cc2nc(-c3ccccc3)sc2-c2ccc(C)cc2)c1	-0.3%	-4.0%[46.1 µM]	0.9	-3.0	50.1µM*
CCSc1nnc(NC(=O)c2nc(-c3ccccc3)n(-c3ccccc3)n2)s1	0.2%	-13.8%	3.6	-42.3	-1.0%
O=c1c2ccccc2c(C=NCCCN2CCOCC2)c(O)n1Cc1ccccc1	0.0%	-11.7%	2.2	6.1	-0.1%
CC(=O)Oc1ccc2nc(/C=C/c3ccccc3)oc(=O)c2c1	-0.5%	-1.1%	0.1	-78.3*	3.6%
CCOC(=O)c1nn2c(C(F)(F)F)cc(-c3ccc(OC)cc3)nc2c1Br	-0.1%	.	-32.8*	5.8	-1.1%
OCCN1CCN(C(=S)Nc2ccc(Oc3ccccc3)cc2)CC1	-0.2%	-1.7%	-0.8	10.4	-12.2%
O=C(CCS(=O)(=O)c1ccc(F)cc1)Nc1nc(-c2ccccn2)cs1	0.5%	6.8%	0.4	-110.4*	-0.6%
c1cnc2c(-c3cccc4nccn34)cccc2c1	.	.	0.9	.	.
O=C(CCS(=O)(=O)c1ccccc1)Nc1nc(-c2ccccn2)cs1	.	4.9%	-1.2	.	.
CC(C)C1C(=O)N(Cc2cn(CCC3OCCCO3)nn2)CCS(=O)(=O)N1Cc1ccc(-c2ccc(Cl)cc2)cc1 (configuration not stated)	.	.	0.6	.	.
O=S(=O)(NCC1CCN(c2ccc(S(=O)(=O)N3CCOCC3)cc2)CC1)c1ccccc1	3.1%	-0.8%	-2.2	25.2	0.8%
Cc1ccc(C)c(N2CCN(CCCNC(=O)Cn3cccc3C(=O)c3ccccc3C)CC2)c1	0.0%	3.5%	-1.6	19.0	-1.1%
COc1cccc(/C=C/C(=O)OCC(=O)NCCCc2ccccc2)c1OC	-0.2%	4.0%	-0.9	.	-1.0%
CCCc1nc(SCC(=O)N2CCN(c3ccccc3)CC2)c2c(=O)n(C)c(=O)n(C)c2n1	-0.1%	-5.0%[46.1 µM]	-39.0*	-13.4	-0.5%
O=C(Cn1ncc2c3ccccc3n(Cc3ccccc3F)c2c1=O)NCCN1CCOCC1	0.0%	-9.6%	-1.4	-8.6	3.7%
COc1ccccc1N1CCN(Cc2nc(N)nc(Nc3ccc(C)c(Cl)c3)n2)CC1	-0.4%	10.0%	-33.6*	-6.1	-4.3%
SMILES	B2AR arrestin	TCR activator	CCT chaperon mod	TSHR antagonist	MmCpn inh
Clc1ccccc1NN=Cc1ccccn1	.	.	1.5	.	.
NC(=O)c1ccc(NC(=O)CSc2nnc(-c3cccnc3)n2Cc2ccco2)cc1	0.1%	1.9%	-72.9*	-1.8	3.5%
COc1ccc(CCNC(=O)C/C(C)=N/NC(=O)c2ccc(N)cc2)cc1OC	-0.7%	3.3%	1.0	0.2	2.4%
O=Cc1s/c(=N\S(=O)(=O)c2ccccc2)n(CCCCl)c1Cl	0.0%	-1.1%	2.2	-70.1*	-18.9%
O=C(COC(=O)c1cc(=O)[nH]c2ccc(Br)cc12)c1ccccc1	0.1%	-1.2%	-33.2*	-10.1	-4.4%
Cc1cc(C)cc(OCCn2ccnc2)c1	-0.7%	2.2%	-73.3*	-9.9	-0.6%
C#Cc1ccc([C@H]2C=C(C(=O)NCc3ccccc3)O[C@@H](OCC)[C@@H]2CCCO)cc1	0.2%	-13.8%	-68.2*	0.9	.
O=c1oc(C2(O)CCCCC2)cc2ccc(Br)cc12	-0.2%	-1.0%	1.5	-11.8	-4.1%
CC(C)C[C@H]1CNC(=S)N1C[C@H]1CCCN1C[C@H](Cc1ccccc1)N1C[C@H](Cc2ccc(O)cc2)N(CC2CCCCCC2)C1=S	.	.	-0.5	.	.
Cc1ccc(NC(=O)CN(C)C(=O)C(C)OC(=O)CNC(=O)c2ccc(Cl)c([N+](=O)[O-])c2)cc1 (configuration not stated)	-0.1%	1.4%	-76.9*	-8.7	2.4%
C/C=C/Cn1cccc(C(=O)Nc2ccc(OC)cc2)c1=O	-0.4%	-7.0%	1.2	17.7	-0.2%
CCn1c(SCC(=O)Nc2nnc(C)s2)nnc1C(C)NC(=O)c1ccccc1F (configuration not stated)	0.8%	-6.6%	0.2	7.0	-3.0%
COc1ccc(NC(=O)Cc2c[nH]c3ccccc23)cc1S(=O)(=O)N1CCOCC1	-0.1%	1.8%	-0.3	-2.9	?
Cc1cc2ccccc2n1CCNC(=O)c1ccc(S(=O)(=O)N2CCCCC2)cc1	0.7%	-2.3%	-3.6	28.3	14.1µM*
O=C(Cn1cnc2ccccc2c1=O)Nc1ccccc1N1CCOCC1	-0.2%	0.2%	-75.2*	12.2	-0.8%
COc1ccc(OCC(=O)NNC(=O)c2cc3ccccc3o2)cc1	-1.6%	-8.0%[46.1 µM]	-66.7*	-9.1	-2.1%
COc1cccc(OCC(=O)N2CCC3(CC2)CC(=O)c2ccccc2O3)c1	0.0%	.	-1.7	-2.3	3.1%
O=C(O)CCCC(=O)Nc1ccc(Cl)cc1	0.3%	1.1%	-64.9*	-10.2	-3.0%
C/C(=N\NC(=S)NCc1ccccc1)c1ccccc1	3.3%	0.6%[46.1 µM]	-0.9	3.4	-0.8%
O=C(NCCc1ccccc1)c1ccc(S(=O)(=O)N2CCCCC2)cc1	.	.	-2.0	.	.
COc1ccc(NC(=O)CN(C)C(=O)CCC2CCCC2)cc1	-0.1%	0.4%	-35.9*	13.5	0.6%
CCOc1cccc(CNCc2ccc(C(=O)O)cc2)c1	0.0%	-176.0%	-70.4*	14.5	-0.3%
Cn1c(SCC(=O)N/N=C/C=C/c2ccco2)nc2ccccc21	18.4µM*	-3.9%[46.1 µM]	-0.1	-13.4	-2.9%
N#Cc1c(N)nc(SCC(=O)OCc2ccccc2)c(C#N)c1-c1ccco1	-0.2%	.	-0.1	-78.5*	-8.0%
CN(C(=O)c1ccc2c(=O)n3c(nc2c1)CCCCC3)c1ccccc1F	0.0%	-9.2%	1.5	-1.5	0.7%
